Measured values reported in article PMC12864922, “TDP-43 directly inhibits mRNA accumulation in neurites through modulation of mRNA stability”.
Whole data set: some 9,900 sequences, median “r (bound/input frequency ratio)” near 0.7, cut for the highest 2% near 6.5. The list comes from a sample in which the highest values are over-represented; it also holds similar and randomly drawn sequences.

B1: ENSMUSG00000031028.95|Tub (ssRNA)
RNA: GGGAGUUCUACAGUCCGACGAUCGCUUCGAUAUCCGCAUGCUAGGUGGUCAGCAGAAAGCACUCCCACUUCAAAAGGGCCCAUUAGGCCCAAAGGGGGUUAGGAGUGGUAGGGAUAGGUGCGUGGCAGGUCCCUGCUAGGAUUGCAGGGGCCUGGCCAUGUGUAUUAGCUGGAGGCUUAGAAUGCUAGCUCAUUUGUUGCUACAGAUUUGCCCAGUGCUUGCACACGUAAGAACCCAGCUCUCAAGGCCAAAUAUCUGAGUGGAUGGGGAUGAUAGGAGUCAUCCAGUAGACUCCCUACAUCACUCUUGCGGUCGCACUAGUGUGGAAUUCUCGGGUGUCAAGG
B2: ENSMUSG00000029028.207|Lrrc47 (ssRNA)
RNA: GGGAGUUCUACAGUCCGACGAUCGCUUCGAUAUCCGCAUGCUAGUCCUAAGGACCCAGCAGCUGCACAGAGGACUUGGUGGCCCCGUGCCUUGCCAUCUGGCUGAGAAGAGAACCAGACCCUCAGCCUUCCCCCUCGACACCUUCUCGUUGGUGACCUCUGACCUUAAAGGACCAUUUCUACCUUCUGUAAAAGAACACCUGUUUGGGGUUGCGUGCGGCUUUCAUCCUAAGGCCGUGCGAGAGCCGUUAGCUGUCAGAACUAGUGAAGCUCCAGGCUCCUCGUGGCAGACCCUGGACAACGCCUCUUGCGGUCGCACUAGUGUGGAAUUCUCGGGUGUCAAGG
B3: ENSMUSG00000022095.262|Fam160b2 (ssRNA)
RNA: GGGAGUUCUACAGUCCGACGAUCGCUUCGAUAUCCGCAUGCUAUGAAUGUGAGUGUGUGUGUGUGUGUGUGUGUGUGAGAGAGAGAGAGAGAGAGCGAGCUAUGAAUGAAUGUGAGUGUGUGUGUGUGUGUGUGUGAGAGAGAGAGAGAGAGAGAGAGAGCUGUGAGUACACAUGGGUGCUGGUGUGGGACAGGAGCAGAUCUUGGUGGAGUGGGUCUACACUUGAGAUUUGUACUCGUUUGAGAGGCUGGGCAAUACUCAAUGCACUUUGGCAUUUGCAUGGUGUCUUCACAACAGCACAGCCUCUUGCGGUCGCACUAGUGUGGAAUUCUCGGGUGUCAAGG
B4: ENSMUSG00000022095.265|Fam160b2|1:16;55:75;122:126 (ssRNA)
RNA: GGGAGUUCUACAGUCCGACGAUCGCUUCGAUAUCCGCAUGCUAACACACACACACACACAGAGAGAGAGAGAGAGAGCGAGCUAUGAAUGAAUGUGACACACACACACACACACACACAGAGAGAGAGAGAGAGAGAGAGAGCUGUGAGUACACAUGGGUGCUGCACACGGACAGGAGCAGAUCUUGGUGGAGUGGGUCUACACUUGAGAUUUGUACUCGUUUGAGAGGCUGGGCAAUACUCAAUGCACUUUGGCAUUUGCAUGGUGUCUUCACAACAGCACAGCAAUAAACAUUGUGAUUGUCUCUUGCGGUCGCACUAGUGUGGAAUUCUCGGGUGUCAAGG
B5: ENSMUSG00000022095.266|Fam160b2 (ssRNA)
RNA: GGGAGUUCUACAGUCCGACGAUCGCUUCGAUAUCCGCAUGCUAUGUGUGUGUGAGAGAGAGAGAGAGAGAGCGAGCUAUGAAUGAAUGUGAGUGUGUGUGUGUGUGUGUGUGAGAGAGAGAGAGAGAGAGAGAGAGCUGUGAGUACACAUGGGUGCUGGUGUGGGACAGGAGCAGAUCUUGGUGGAGUGGGUCUACACUUGAGAUUUGUACUCGUUUGAGAGGCUGGGCAAUACUCAAUGCACUUUGGCAUUUGCAUGGUGUCUUCACAACAGCACAGCAAUAAACAUUGUGAUUGUGUGGACCUCUUGCGGUCGCACUAGUGUGGAAUUCUCGGGUGUCAAGG
B6: ENSMUSG00000022095.260|Fam160b2 (ssRNA)
RNA: GGGAGUUCUACAGUCCGACGAUCGCUUCGAUAUCCGCAUGCUAGCGAGCUAUGAAUGAAUGUGAGUGUGUGUGUGUGUGUGUGUGUGUGAGAGAGAGAGAGAGAGAGCGAGCUAUGAAUGAAUGUGAGUGUGUGUGUGUGUGUGUGUGAGAGAGAGAGAGAGAGAGAGAGAGCUGUGAGUACACAUGGGUGCUGGUGUGGGACAGGAGCAGAUCUUGGUGGAGUGGGUCUACACUUGAGAUUUGUACUCGUUUGAGAGGCUGGGCAAUACUCAAUGCACUUUGGCAUUUGCAUGGUGUCUUCACUCUUGCGGUCGCACUAGUGUGGAAUUCUCGGGUGUCAAGG
B7: ENSMUSG00000022095.264|Fam160b2 (ssRNA)
RNA: GGGAGUUCUACAGUCCGACGAUCGCUUCGAUAUCCGCAUGCUAUGUGUGUGUGUGUGUGUGUGUGAGAGAGAGAGAGAGAGAGCGAGCUAUGAAUGAAUGUGAGUGUGUGUGUGUGUGUGUGUGAGAGAGAGAGAGAGAGAGAGAGAGCUGUGAGUACACAUGGGUGCUGGUGUGGGACAGGAGCAGAUCUUGGUGGAGUGGGUCUACACUUGAGAUUUGUACUCGUUUGAGAGGCUGGGCAAUACUCAAUGCACUUUGGCAUUUGCAUGGUGUCUUCACAACAGCACAGCAAUAAACAUUGUCUCUUGCGGUCGCACUAGUGUGGAAUUCUCGGGUGUCAAGG
B8: ENSMUSG00000022095.259|Fam160b2 (ssRNA)
RNA: GGGAGUUCUACAGUCCGACGAUCGCUUCGAUAUCCGCAUGCUAGAGAGAGCGAGCUAUGAAUGAAUGUGAGUGUGUGUGUGUGUGUGUGUGUGUGAGAGAGAGAGAGAGAGAGCGAGCUAUGAAUGAAUGUGAGUGUGUGUGUGUGUGUGUGUGAGAGAGAGAGAGAGAGAGAGAGAGCUGUGAGUACACAUGGGUGCUGGUGUGGGACAGGAGCAGAUCUUGGUGGAGUGGGUCUACACUUGAGAUUUGUACUCGUUUGAGAGGCUGGGCAAUACUCAAUGCACUUUGGCAUUUGCAUGGUGCUCUUGCGGUCGCACUAGUGUGGAAUUCUCGGGUGUCAAGG
B9: ENSMUSG00000022095.265|Fam160b2 (ssRNA)
RNA: GGGAGUUCUACAGUCCGACGAUCGCUUCGAUAUCCGCAUGCUAUGUGUGUGUGUGUGUGAGAGAGAGAGAGAGAGAGCGAGCUAUGAAUGAAUGUGAGUGUGUGUGUGUGUGUGUGUGAGAGAGAGAGAGAGAGAGAGAGAGCUGUGAGUACACAUGGGUGCUGGUGUGGGACAGGAGCAGAUCUUGGUGGAGUGGGUCUACACUUGAGAUUUGUACUCGUUUGAGAGGCUGGGCAAUACUCAAUGCACUUUGGCAUUUGCAUGGUGUCUUCACAACAGCACAGCAAUAAACAUUGUGAUUGUCUCUUGCGGUCGCACUAGUGUGGAAUUCUCGGGUGUCAAGG
B10: ENSMUSG00000022095.267|Fam160b2 (ssRNA)
RNA: GGGAGUUCUACAGUCCGACGAUCGCUUCGAUAUCCGCAUGCUAUGUGAGAGAGAGAGAGAGAGAGCGAGCUAUGAAUGAAUGUGAGUGUGUGUGUGUGUGUGUGUGAGAGAGAGAGAGAGAGAGAGAGAGCUGUGAGUACACAUGGGUGCUGGUGUGGGACAGGAGCAGAUCUUGGUGGAGUGGGUCUACACUUGAGAUUUGUACUCGUUUGAGAGGCUGGGCAAUACUCAAUGCACUUUGGCAUUUGCAUGGUGUCUUCACAACAGCACAGCAAUAAACAUUGUGAUUGUGUGGACAUGCUGCUCUUGCGGUCGCACUAGUGUGGAAUUCUCGGGUGUCAAGG
B11: ENSMUSG00000022095.258|Fam160b2 (ssRNA)
RNA: GGGAGUUCUACAGUCCGACGAUCGCUUCGAUAUCCGCAUGCUAGUGAGAGAGAGAGCGAGCUAUGAAUGAAUGUGAGUGUGUGUGUGUGUGUGUGUGUGUGAGAGAGAGAGAGAGAGAGCGAGCUAUGAAUGAAUGUGAGUGUGUGUGUGUGUGUGUGUGAGAGAGAGAGAGAGAGAGAGAGAGCUGUGAGUACACAUGGGUGCUGGUGUGGGACAGGAGCAGAUCUUGGUGGAGUGGGUCUACACUUGAGAUUUGUACUCGUUUGAGAGGCUGGGCAAUACUCAAUGCACUUUGGCAUUUGCCUCUUGCGGUCGCACUAGUGUGGAAUUCUCGGGUGUCAAGG
B12: ENSMUSG00000032194.73|Kank2|146:150 (ssRNA)
RNA: GGGAGUUCUACAGUCCGACGAUCGCUUCGAUAUCCGCAUGCUAUUUGAAUGUCACUGGAAUGUUACAGUGUCUAUUGUCUCCUCAUCUUUACAGCAGGUCUCCACAAAGCCUGCUCACCACCCUUUGUCACCUCAUUUCAUUGUCUAGUGUACAAUAGGGUCUUGUCCACUGCCCUCCACCUCCAGACACACACUUCAGGGCCUGGGGUGUCUCUUGUGAUUGCUUUACAGAAUAAGAUUGCCGUACCUUAGCCGCCUGCCUCCAGUCAGAAAGCAGUGUUUUCAUUUGCCUUUUUCCUUUCUCUCUUGCGGUCGCACUAGUGUGGAAUUCUCGGGUGUCAAGG
B13: ENSMUSG00000058297.497|Spock2|151:155 (ssRNA)
RNA: GGGAGUUCUACAGUCCGACGAUCGCUUCGAUAUCCGCAUGCUAGGUUGGAGAGAGUAAAUGUGCCUUGAGAGACCACUCAGAGGUCCCAGGAGGAACGGGGGCGGGGCUUAGCCUGGGAGUUCUGGCAGGAGGCAAAGUUGGUGAGAGUCCUGGGACAUCUUACCCCCAGUGUUCCACAGGAGUCGUGACCACCACACAUGGGUGGGCACAGGUCUGCCUUGCUCCAGCCCCCUCCCUUGGUUUCUGUUGGUACCCAUUUGGCUUUUAUCUGCUUUCUGCUUCACCACUAAGUGCGUAGGUGGCUCUUGCGGUCGCACUAGUGUGGAAUUCUCGGGUGUCAAGG

Molecular target: TDP-43 (Homo sapiens, UniProt Q13148 1-414)
Test: RNA Bind-n-Seq with designed 260-mer pool; 25 mM Tris-HCl, 150 mM KCl, 3 mM MgCl2, BSA (printed 500 mg/mL), 20 units/mL SUPERase IN; pH not stated; 500 nM RNA pool, 1 h, 4 C; TDP-43 5, 50, 500 nM; high values mean tight binding
Settings: protein: recombinant; tags: SBP (GST cleaved off with PreScission; pGEX-GST-SBP)
Outline: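 Recombinant SBP-tagged TDP-43 at 5, 50 or 500 nM was captured on streptavidin beads, then incubated 1 h at 4 °C with 500 nM of an in vitro-transcribed 260-nt 3′ UTR oligo pool in 25 mM Tris-HCl, 150 mM KCl, 3 mM MgCl2, BSA and SUPERase IN. Bound RNA was washed, eluted with biotin, reverse transcribed, PCR-amplified and sequenced. Binding is R, each oligo's mapped-read-normalized abundance in the bound sample divided by its abundance in input. Duplicates used two independent protein batches.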

Chain of TDP-43 (Q13148 whole entry): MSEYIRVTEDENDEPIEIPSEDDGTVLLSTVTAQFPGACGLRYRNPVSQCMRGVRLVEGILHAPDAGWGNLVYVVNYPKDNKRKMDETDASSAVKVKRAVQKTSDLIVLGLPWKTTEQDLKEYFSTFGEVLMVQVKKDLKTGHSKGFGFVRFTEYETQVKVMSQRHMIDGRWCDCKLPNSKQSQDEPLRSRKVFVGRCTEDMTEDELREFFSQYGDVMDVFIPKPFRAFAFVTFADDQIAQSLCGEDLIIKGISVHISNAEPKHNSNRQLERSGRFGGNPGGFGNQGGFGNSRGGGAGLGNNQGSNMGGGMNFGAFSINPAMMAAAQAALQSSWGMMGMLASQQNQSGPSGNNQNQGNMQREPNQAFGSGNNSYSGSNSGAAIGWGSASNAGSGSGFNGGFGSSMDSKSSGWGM

Binder | binding signal
B1 | 1.54 R (bound/input frequency ratio)
B2 | 0.453 R (bound/input frequency ratio)
B3 | 9.41 R (bound/input frequency ratio)
B4 | 5.93 R (bound/input frequency ratio)
B5 | 7.33 R (bound/input frequency ratio)
B6 | 7.36 R (bound/input frequency ratio)
B7 | 5.78 R (bound/input frequency ratio)
B8 | 5.88 R (bound/input frequency ratio)
B9 | 4.76 R (bound/input frequency ratio)
B10 | 5.01 R (bound/input frequency ratio)
B11 | 4.34 R (bound/input frequency ratio)
B12 | 1.55 R (bound/input frequency ratio)
B13 | 2.24 R (bound/input frequency ratio)
